Screens from PubChem.
A selection: hits, their analogues and other compounds. The true share with any hit is near 19%.
TDP1 cell noCPT = qHTS for Inhibitors of human tyrosyl-DNA phosphodiesterase 1 (TDP1): qHTS in cells in absence of CPT; DT40 Tdp1-/- hTDP1 cells, no CPT, ATP luminescence, 48 h; Potency, µM (titrated, usually from 46.2 µM), for the others: at the highest dose activity change, negative = growth inhibition, hits mostly inhibitors; hit rate 15% among 420,000; AID 686978, 2013; further: potency means the concentration at half of the fitted maximal effect; on the % scale 0 is the no-effect control and ±100 the full control effect; nearly all actives have a fitted effect of over 55% in size
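Camptothecin absent (DMSO only). Human TDP1-complemented DT40 knockout cells, 400 cells/well, 37 °C for minimum 48 hr; ATP measured via CellTiter-Glo, 30 min dark incubation, luminescence.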
MCF10A rerep = inducers of DNA re-replication in MCF 10A breast cells; hit rate 2.9% among 350,000; Potency, µM (titrated, usually from 46.1 µM), for inactives: top-dose activity, positive = re-replication, hits mostly activators; MCF 10A DNA re-replication, Hoechst nuclear intensity, 48 h; further: potency means the concentration at half of the fitted maximal effect; % of control where 0% means no effect; nearly all actives have a fitted effect of over 50% in size
Chronic BCR inh = chronic active BCR signaling inhibition; ABC-DLBCL IkBa-CBG/CBR reporter, luminescence ratio, 4 h; Potency, µM (top dose mostly 46.1 µM), without a hit: at the top dose activity change, negative = inhibition, most hits filed as inhibitors; hit rate 0.05% among 340,000; AID 493014; active means well fitted inhibition curve with a large enough effect in the signal ratio, with a control signal flat, not every such curve was filed as active; inconclusive means small, poorly fitted or top-dose-only effect, or effect the other way, or a change in a side signal; the % refers to the signal ratio;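 further: potency means the concentration at half of the fitted maximal effect; plate controls were basal doxycycline-induced cells for no effect and cells given 10 µM MG132 for full effect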
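Doxycycline induced both beetle luciferases in TMD8 lymphoma cells; IKK-driven degradation limits the IkappaBalpha-fused green signal, while red luminescence normalises for cell number and nonspecific effects. Compounds tested up to 46 uM, 4 hrs.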
SW480 rerep = DNA re-replication induction in SW480 cells; Potency, µM (series often up to 46.1 µM), for the others: at the top dose re-replication activation, hits mostly activators; SW480 DNA re-replication, Hoechst DNA content imaging, 48 h; hit rate 1.8% among 340,000; further: potency means the concentration at half of the fitted maximal effect; % of control where 0% means no effect; nearly all actives have a fitted effect of over 55% in size
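250 cells/well; 23 nL cpd via pin tool; 48 hr, 37 C, 5% CO2; Hoechst 40 min; imager read of total nuclear intensity, ex 405/em 500-530 nm.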
IL1B secr inh = blocks inflammasome-driven IL-1 beta release; THP-1 LPS/ATP IL-1B secretion, AlphaLISA, 16 h; active compounds read low; activity change, % at 57.5 µM; hit rate 4.7% among 360,000; AID 743279; in the data active means activity change below about -50%; inconclusive means mostly about -30% to -49%; further: on the % scale 0 is the no-effect control and ±100 the full control effect
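THP-1 cells pretreated 1 hr with compounds (up to 57.5 uM final), then stimulated with LPS (250 ng/mL final) plus ATP (1.25 mM final); secreted IL-1B measured by AlphaLISA after 16 hr, decreased signal indicating inhibition.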
DT40 TDP1 CPT = DT40-hTDP1 cell growth loss with CPT. chicken DT40 Tdp1-/-;hTDP1 cells + 20 nM CPT, ATP luminescence, 48 h. Potency, µM (top dose mostly 46.2 µM), for the others: at the top dose activity change, negative = growth inhibition, actives largely listed as inhibitors. hit rate 12% among 420,000. AID 686979; further: potency means the concentration at half of the fitted maximal effect; on the % scale 0 is the no-effect control and ±100 the full control effect; nearly all actives have a fitted effect of over 55% in size
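Cell growth measured by CellTiter-Glo luminescence after a minimum 48 h, 37 C compound exposure with 20 nM CPT in Tdp1-knockout DT40 cells stably expressing hTDP1, seeded 400/well; qHTS titration format.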
* hit, by the source's call; ? = inconclusive; · = not tested or not shown; [ ] = dose if it differs, or a comment. Unless noted, the call rests on the fitted dose curve; in most records, active means well fitted curve in the direction sought with a large enough effect; inconclusive means small, poorly fitted or top-dose-only effect, or another doubt; inactive means no such curve, though single readings can be large; an effect the other way counts as inactive or inconclusive.

SMILES	TDP1 cell noCPT	MCF10A rerep	Chronic BCR inh	SW480 rerep	IL1B secr inh	DT40 TDP1 CPT
COc1cc(OC)c(NS(=O)(=O)c2cc(C(=O)OC(C)C(=O)NC3CC3)c(Cl)cc2Cl)cc1Cl (centres undefined)	23.1µM*	?	-1.1%	0.6%	-11.3	18.4µM*
N#Cc1ccc(NC(=O)Cn2c3[n+](c4ccc(C(F)(F)F)cc42)CCCCC3)cc1	?	-12.0%	2.6%	3.3%	11.3	?
COc1cccc(Cl)c1NC(=O)N1CCN(c2cc(C)nc3ccccc23)CC1	?	7.4%	?	-7.4%	-71.2*	16.4µM*
O=C(NCC(c1cccnc1)N1CCN(c2ccccc2F)CC1)c1cccc(Cl)c1 (centres undefined)	16.4µM*	-1.2%	-5.5%	4.5%	?	20.6µM*
Cc1ccc(NC(=O)COC(=O)c2ccccc2F)cc1S(=O)(=O)N1CCCCC1	1.3%	-2.7%	-6.2%	-9.5%	1.1	3.5%
COc1ccc(S(=O)(=O)N2CCC(C(=O)Nc3cccc(C(C)=O)c3)CC2)cc1C	?	23.3%	-0.8%	2.6%	2.5	11.2µM*
CCC(C)(C)n1nnnc1C(c1cc2ccc(OC)cc2[nH]c1=O)N1CCc2ccccc2C1 (centres undefined)	?	15.5%	?	?	-65.4*	?
FC(F)(F)c1cccc(Cn2c3[n+](c4ccc(C(F)(F)F)cc42)CCCCC3)c1	23.1µM*	10.2%	-8.2%	1.0%	-76.9*	?
Cc1cc(F)ccc1S(=O)(=O)N1CCCOC1CNC(=O)C(=O)NC1CCCCC1 (centres undefined)	-13.1%	2.2%	?	8.7%	-17.3	-10.7%
CC(=O)NC(c1cccc(F)c1)c1nc(-c2ccoc2)cs1 (centres undefined)	-8.1%	·	·	·	8.8	?
CC1CCCC(C)N1C(=O)COC(=O)COc1ccc(C#N)cc1 (centres undefined)	0.5%	-9.5%	?	-2.3%	3.8	4.0%
Cc1ccc(C(CC(=O)O)Nc2nc(N3CCOCC3)nc(N3CCOCC3)n2)cc1 (centres undefined)	-20.5%	-3.4%	-0.7%	2.9%	15.6	-9.2%
Cc1nn(CC(=O)N2CCC(C)CC2)c(=O)c2cc3occc3n12	-3.7%	·	·	·	·	-11.9%
CC(C)CC1Nc2ncnc(N3CCN(c4ccccc4)CC3)c2N(Cc2ccc(Br)cc2)C1=O (centres undefined)	18.4µM*	7.0%	-7.9%	-3.1%	-14.0	16.4µM*
CC(=O)CCS(=O)(=O)c1ccc(NC(C)=O)cc1	18.4µM*	?	?	?	-7.8	13µM*
COCCn1c(C)cc(O)c(C(c2ccccc2Cl)N2CCCCC2)c1=O (centres undefined)	1.8%	·	·	·	·	-0.4%
COc1ccc(S(=O)(=O)Nc2ccc3c(c2)C(=O)N([C@H](C)CO)C[C@H](C)[C@@H](CN(C)S(=O)(=O)c2cn(C)cn2)OCCCC[C@H](C)O3)cc1	?	·	·	·	10.1	-15.1%
CC1CCCC(C)N1c1ccc(S(=O)(=O)N2CCOCC2)cc1Cl (centres undefined)	?	8.2µM*	14.6%	?	34.4	?
COc1ccc(S(=O)(=O)N(CC(=O)Nc2cccnc2)c2ccc(C)cc2)cc1OC	-21.6%	·	·	·	·	-15.4%
Cc1ccccc1CN1[C@H](C)[C@H](c2ccccc2)OCCS1(=O)=O	12.6µM*	·	·	·	·	?
CC(=O)c1c(C)[nH]c(C(=O)COc2cc(C)cc(C)c2)c1C	16.4µM*	20.8%	1.7%	1.1%	-10.1	?
COc1ccccc1C(=O)Nc1cccc(C(=O)OCc2cc(=O)n3ccsc3n2)c1	-18.8%	·	·	·	·	-20.1%
O=C(/C=C/c1ccco1)Nc1nc(-c2ccccc2)cs1	?	-0.4%	-1.6%	-5.7%	-6.0	-20.6%
CCc1nnc(NC(=O)c2ccc(S(=O)(=O)N(CC)Cc3ccccc3)cc2)o1	7.31µM*	?	1.0%	23.1%	20.8	11.6µM*
Cc1ccc(NC(=S)Nc2ccc3cn[nH]c3c2)cc1	-13.6%	-1.3%	2.4%	1.7%	-2.8	-19.6%
SMILES	TDP1 cell noCPT	MCF10A rerep	Chronic BCR inh	SW480 rerep	IL1B secr inh	DT40 TDP1 CPT
Cc1ccc(CN2CC(C(=O)Nc3ccncc3)CC2=O)cc1 (centres undefined)	-8.2%	-6.6%	?	-3.7%	33.9	-10.7%
N#Cc1cc2c(=O)n3ccccc3nc2n(CCN2CCOCC2)c1=O	·	·	2.7%	·	·	·
COc1cc(C(=O)COC(=O)c2cc([N+](=O)[O-])ccc2N2CCOCC2)ccc1OC(F)F	?	10.2%	?	-2.0%	?	?
CC1CC(C)CN(CCCNC(=O)Cn2cccc2C(=O)c2ccccc2)C1 (centres undefined)	-17.6%	-0.2%	-0.1%	-3.1%	-24.8	-12.3%
CCCCCCc1ccc(OC(=O)c2ccncc2)cc1	-22.9%	4.7%	-0.2%	-10.5%	5.2	-19.1%
COCc1cc(=O)[nH]c(/N=C(\N)Nc2ccc(C)cc2C)n1	-7.7%	12.0%	?	-0.8%	16.1	4.1%
OCCOc1cccc(CN2CCC(CO)(CCOc3ccccc3)CC2)c1	-14.9%	3.0%	3.7%	18.4µM*	-8.9	-29.2%
Cc1cccc(Cn2c(C)c(C)c3cc(C(=O)NCc4ccco4)ccc32)c1	23.1µM*	·	·	·	·	16.4µM*
Cc1[nH]n2c(=O)cc(-c3ccccc3Cl)nc2c1-c1ccccc1	2.59µM*	·	·	·	·	9.2µM*
CN1/C(=C\C(=O)COC(=O)c2ccco2)C(C)(C)c2ccccc21	?	-8.7%[9.22 µM]	1.2%	-44.8%	23.3	?
